Records with an inconclusive call do not appear. Unmarked numbers belong to inactive results. The source made the active and inactive calls. The call rests on the fitted dose curve; in most records, active means well fitted cell-killing curve with a large enough effect; inconclusive means small, poorly fitted or top-dose-only effect, or effect the other way; inactive means no such curve, though single readings can be large or run the other way.

Assay [1] is described as follows: Quantitative High-Throughput drug screen in 47 multiple myeloma cell lines against the NCATS MIPE library collection: LP1_DSMZ cell viability assay (AID 1918982). Further: nearly all actives have a fitted effect of over 35% in size. Further: potency means the concentration at half of the fitted maximal effect. The method in brief: (§1)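 500 cells/well; MIPE 4.0 drugs pin-transferred; 48 h, 37C, 5% CO2. CellTiter-Glo, 5 min RT, luminescence. Controls: DMSO 100%, media 0%.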
Assay [2] can be described thus: Quantitative High-Throughput drug screen in 47 multiple myeloma cell lines against the NCATS MIPE library collection: KMS28PE_JCRB cell viability assay (AID 1918983). Further: nearly all actives have a fitted effect of over 35% in size. Further: potency means the concentration at half of the fitted maximal effect. The method in brief: as §1
A short description of assay [3]: Quantitative High-Throughput drug screen in 47 multiple myeloma cell lines against the NCATS MIPE library collection: KMS34_JCRB cell viability assay (AID 1918985). Further: nearly all actives have a fitted effect of over 40% in size. Further: potency means the concentration at half of the fitted maximal effect. The method in brief:
as §1

The nature of assay [4]: Quantitative High-Throughput drug screen in 47 multiple myeloma cell lines against the NCATS MIPE library collection: OCIMY7_PLB cell viability assay (AID 1918987). Further: nearly all actives have a fitted effect of over 65% in size. Further: potency means the concentration at half of the fitted maximal effect. Particulars: OCI-MY7 myeloma viability, CellTiter-Glo ATP, 48 h; viability (% of DMSO): at 45.8 µM (top of the series). The method in brief: as §1
On the technique in general: Cellular ATP, detected with luciferase, serves as a proxy for viable cell number.

A short description of assay [5]: Quantitative High-Throughput drug screen in 47 multiple myeloma cell lines against the NCATS MIPE library collection: OCIMY5_PLB cell viability assay (AID 1918988). Further: nearly all actives have a fitted effect of over 65% in size. Further: potency means the concentration at half of the fitted maximal effect. The method, boiled down:
as §1

The nature of assay [6]: Quantitative High-Throughput drug screen in 47 multiple myeloma cell lines against the NCATS MIPE library collection: OPM1_PLB cell viability assay (AID 1918989). Further: nearly all actives have a fitted effect of over 40% in size. Further: potency means the concentration at half of the fitted maximal effect. The method in brief: as §1
The nature of assay [7]: Quantitative High-Throughput drug screen in 47 multiple myeloma cell lines against the NCATS MIPE library collection: SKMM1_PLB cell viability assay (AID 1919863). Further: nearly all actives have a fitted effect of over 35% in size. Further: potency means the concentration at half of the fitted maximal effect. Particulars: SKMM1 myeloma viability, CellTiter-Glo ATP, 48 h; viability: hits give low values. The method, boiled down: as §1
Assay [8] can be described thus: Quantitative High-Throughput drug screen in 47 multiple myeloma cell lines against the NCATS MIPE library collection: XG1_PLB cell viability assay (AID 1919866). Further: nearly all actives have a fitted effect of over 35% in size. Further: potency means the concentration at half of the fitted maximal effect. The method, boiled down: as §1
Assay [9] in a line: Quantitative High-Throughput drug screen in 47 multiple myeloma cell lines against the NCATS MIPE library collection: VP6_DJ cell viability assay (AID 1919867). Further: potency means the concentration at half of the fitted maximal effect; nearly all actives have a fitted effect of over 40% in size. The method, boiled down: as §1
Assay [10] in a line: Quantitative High-Throughput drug screen in 47 multiple myeloma cell lines against the NCATS MIPE library collection: UTMC2_PLB cell viability assay (AID 1919868). Further: nearly all actives have a fitted effect of over 55% in size. Further: potency means the concentration at half of the fitted maximal effect.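 On viability (% of DMSO control): 100% = DMSO-only wells and 0% = media-only wells without cells.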 Conditions: CellTiter-Glo ATP luminescence, 48 h; viability (% of DMSO control): at 45.8 µM (top of the series). The method in brief:
as §1

Assay [11] can be described thus: Quantitative High-Throughput drug screen in 47 multiple myeloma cell lines against the NCATS MIPE library collection: PE2_PLB cell viability assay (AID 1919869). Further: nearly all actives have a fitted effect of over 35% in size. Further: potency means the concentration at half of the fitted maximal effect.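 On viability (% of control): 100% = DMSO-only wells and 0% = cell-free media-only wells.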 The method, boiled down:
as §1

Assay [12] can be described thus: Quantitative High-Throughput drug screen in 47 multiple myeloma cell lines against the NCATS MIPE library collection: OPM2_DSMZ cell viability assay (AID 1919872). Further: nearly all actives have a fitted effect of over 30% in size. Further: potency means the concentration at half of the fitted maximal effect. The method, boiled down: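 Relative luminescence from CellTiter-Glo served as the viability signal, referenced to DMSO-treated (100%) and cell-free medium (0%) controls. Treatment lasted 48 hours at 37C with 500 cells per well.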

The nature of assay [13]: Quantitative High-Throughput drug screen in 47 multiple myeloma cell lines against the NCATS MIPE library collection: KMS11_JCRBsus cell viability assay (AID 1919873). Further: nearly all actives have a fitted effect of over 50% in size. Further: potency means the concentration at half of the fitted maximal effect.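 On viability (% of control): 100% = DMSO-only wells and 0% = media-only wells without cells.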 The method in brief:
as §1

The nature of assay [14]: Quantitative High-Throughput drug screen in 47 multiple myeloma cell lines against the NCATS MIPE library collection: U266_ATCC cell viability assay (AID 1919864). Further: nearly all actives have a fitted effect of over 35% in size. Further: potency means the concentration at half of the fitted maximal effect.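 On viability (% of DMSO control): 0% = media-only wells without cells and 100% = DMSO-only wells.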 The method, boiled down: as §1
Assay [15] can be described thus: Quantitative High-Throughput drug screen in 47 multiple myeloma cell lines against the NCATS MIPE library collection: RPMI8226_ATCC cell viability assay (AID 1919871). Further: nearly all actives have a fitted effect of over 30% in size. Further: potency means the concentration at half of the fitted maximal effect. The method in brief:
as §1

Assay [16] is described as follows: Quantitative High-Throughput drug screen in 47 multiple myeloma cell lines against the NCATS MIPE library collection: XG6_PLB cell viability assay (AID 1919865). Further: nearly all actives have a fitted effect of over 40% in size. Further: potency means the concentration at half of the fitted maximal effect. The method, boiled down:
as §1

Assay [17] can be described thus: Quantitative High-Throughput drug screen in 47 multiple myeloma cell lines against the NCATS MIPE library collection: KMS28BM_JCRB cell viability assay (AID 1919874). Further: nearly all actives have a fitted effect of over 35% in size. Further: potency means the concentration at half of the fitted maximal effect. The method in brief: as §1
Assay [18] in a line: Quantitative High-Throughput drug screen in 47 multiple myeloma cell lines against the NCATS MIPE library collection: PCM6_Riken cell viability assay (AID 1919870). Further: nearly all actives have a fitted effect of over 30% in size. Further: potency means the concentration at half of the fitted maximal effect. The method in brief: as §1
The nature of assay [19]: Quantitative High-Throughput drug screen in 47 multiple myeloma cell lines against the NCATS MIPE library collection: L363_DSMZ cell viability assay (AID 1918984). Further: nearly all actives have a fitted effect of over 40% in size. Particulars: L363 myeloma viability, CellTiter-Glo ATP luminescence, 48 h; viability (% of control): at 45.8 µM (top of the series). The method, boiled down: as §1

`O=C(Nc1ccc(OC(F)(F)F)cc1)c1sccc1NCc1ccnc2ccccc12`: the Potency was 20.9 µM (active) in assay [1]; 20.9 µM (active) in [2]; 10.5 µM (active) in [3]; 16.6 µM (active) in assay [4]; 2.96 µM (active) in [5]; 20.9 µM (active) in [6]. Also, the Potency in [7] is 18.7 µM (active); in assay [8], 5.9 µM (active); in assay [9], 16.6 µM (active); in [10] it was 23.5 µM (active); in assay [11], 20.9 µM (active); in assay [12], 18.7 µM (active). Besides, the Potency in assay [13] is 7.43 µM (active).
With `C[C@@H](NC(=O)c1ncnc(N)c1Cl)c1ncc(C(=O)Nc2cc(C(F)(F)F)c(Cl)cn2)s1`, the Potency in assay [1] is 4.69 µM (active); in [2] it was 16.6 µM (active); in assay [3], 4.18 µM (active); in [4] it was 7.43 µM (active); in assay [5] it was 9.35 µM (active); in assay [7] it was 16.6 µM (active). In addition, the Potency in assay [14] was 26.4 µM (active); in assay [8], 10.5 µM (active); in assay [9], 20.9 µM (active); in assay [15], 13.2 µM (active); in assay [12], 9.35 µM (active).
As for `CCCCC[C@H](O)C=C[C@H]1[C@H](O)CC(=O)[C@H]1CC=CCCCC(=O)O`, the Potency result in assay [1], in assay [2], in assay [10], in assay [12] and in [17] was “inactive” in each case. In addition, the Potency in [3] was 0.0148 µM (active); in assay [6], 18.7 µM (active); in [14], 18.7 µM (active); in assay [16], 20.9 µM (active); in assay [11] it was 23.5 µM (active).
In the case of `CC[C@H](NC(=O)[C@H](C)NC)C(=O)N1C[C@@H](O)C[C@H]1Cc1c(-c2[nH]c3cc(F)ccc3c2C[C@H]2C[C@H](O)CN2C(=O)[C@H](CC)NC(=O)[C@H](C)NC)[nH]c2cc(F)ccc12`, the Potency in [1] is 20.9 µM (active); in assay [4], 1.87 µM (active); in assay [6], 13.2 µM (active); in assay [16], 4.18 µM (active); in assay [8] it was 5.9 µM (active); in assay [9], 3.72 µM (active). Further, the Potency in assay [18] was 5.9 µM (active); in assay [15], 1.32 µM (active). Moreover, the Potency result in [2], in assay [13] and in assay [17] was “inactive” throughout.
As for `CO[C@H]1/C=C\O[C@@]2(C)Oc3c(C)c(O)c4c(O)c(c(C=NN5CCN(C6CCCC6)CC5)c(O)c4c3C2=O)NC(=O)C(C)=CC=C[C@H](C)[C@H](O)[C@@H](C)[C@@H](O)[C@@H](C)[C@H](OC(C)=O)[C@H]1C`, the Potency in [1] was 1.87 µM (active); in assay [2], 0.418 µM (active); in assay [3], 2.96 µM (active); in assay [5] it was 0.418 µM (active); in [6] it was 0.264 µM (active); in [7] it was 7.43 µM (active). Moreover, the Potency in assay [14] was 16.6 µM (active); in [16], 0.105 µM (active); in assay [10], 0.059 µM (active); in [11] it was 0.118 µM (active); in assay [18] it was 0.118 µM (active); in assay [15], 1.18 µM (active). Also, the Potency in assay [12] was 14.8 µM (active).
For the compound `CON(C)C(=O)N1N=C(c2cc(F)ccc2F)S[C@]1(CCCN)c1ccccc1`, the Potency result in assay [1], in assay [2], in [3], in assay [4], in assay [5] and in assay [8] was “inactive” throughout. Also, the Potency result in assay [10], in assay [11] and in assay [13] was “inactive” throughout. The viability in [7] was 61.2%.
On to `COc1cc2nccc(Oc3ccc(NC(=O)Nc4ccc(F)cc4F)c(F)c3)c2cc1OC`, for which the Potency in assay [1] is 9.35 µM (active); in assay [2], 6.62 µM (active); in assay [5] it was 1.87 µM (active); in [14], 11.8 µM (active); in [12], 4.69 µM (active); in assay [13], 2.09 µM (active). Moreover, in assay [17], the Potency was 1.05 µM (active). The Potency result in assay [19], in [16], in assay [8], in assay [10] and in assay [18] was “inactive” throughout.
`CCOC(=O)[C@H](CCc1ccccc1)N[C@@H](C)C(=O)N1CCCC1C(=O)O` (stereo partly drawn): the Potency entry in assay [1], in assay [2], in [4], in assay [6], in assay [11] and in assay [15] was “inactive” in each case. The Potency result in [13] and in [17] was “inactive” in each case. Also, the Potency in [14] is 20.9 µM (active); in assay [16] it was 23.5 µM (active); in assay [8] it was 23.5 µM (active); in assay [9], 20.9 µM (active); in assay [18] it was 26.4 µM (active).
`N#Cc1c(N(CC(=O)O)CC(=O)O)sc(C(=O)O)c1CC(=O)O`: the Potency entry in assay [1], in assay [2], in assay [14], in [15] and in [12] was “inactive” throughout. Also, the Potency in [4] is 8.33 µM (active); in assay [10], 23.5 µM (active); in [11], 14.8 µM (active). Also, the viability in assay [7] is 102%.
Consider `CC(C)CN(C[C@@H](O)[C@H](Cc1ccccc1)NC(=O)O[C@H]1CO[C@H]2OCC[C@H]21)S(=O)(=O)c1ccc(N)cc1`, for which the Potency in assay [1] was 3.72 µM (active); in [2] it was 20.9 µM (active); in assay [4], 2.96 µM (active); in [5] it was 2.35 µM (active); in assay [14], 1.32 µM (active); in assay [16], 3.72 µM (active). Also, the Potency in assay [8] is 16.6 µM (active); in assay [9], 8.33 µM (active); in assay [10] it was 13.2 µM (active); in assay [18], 4.69 µM (active); in assay [13] it was 9.35 µM (active). The Potency entry in assay [3], in [11] and in [12] was “inactive” each time.
Take `Cc1c(C(=O)Nc2ccc(N3C[C@@H](C)O[C@@H](C)C3)nc2)cccc1-c1ccc(OC(F)(F)F)cc1`: the Potency in [1] is 9.35 µM (active); in assay [2], 13.2 µM (active); in assay [4], 9.35 µM (active); in [5], 20.9 µM (active); in assay [7], 26.4 µM (active); in assay [14], 5.9 µM (active). For the same compound, the values for the Potency in assay [15] and in assay [12] were 16.6 µM (active) and 23.5 µM (active), respectively. The Potency result in [11], in assay [18], in assay [13] and in assay [17] was “inactive” each time.
Regarding `C[C@@H]1C[C@H]2[C@@H]3CCC4=CC(=O)C=C[C@]4(C)[C@@]3(F)[C@@H](O)C[C@]2(C)[C@@]1(O)C(=O)CO`, the Potency in [1] was 0.0083 µM (active); in [15], 0.0166 µM (active); in assay [13], 0.0132 µM (active). Moreover, the Potency result in [2], in assay [4], in assay [6], in [14], in assay [16] and in [10] was “inactive” each time. Moreover, the Potency entry in assay [11], in assay [18], in [12] and in assay [17] was “inactive” each time. The viability in assay [7] was 118%.
As to `NC(=O)c1ncn([C@@H]2O[C@H](CO)[C@@H](O)[C@@H]2O)n1`, the Potency entry in assay [1], in [2], in assay [4], in assay [6], in assay [16] and in assay [8] was “inactive” throughout. In addition, the Potency entry in [11], in [18], in assay [15], in assay [12] and in [13] was “inactive” throughout.

Usually viability stands for a read-out of living cells in per cent, often relative to untreated cells.

The values are drawn from PubChem BioAssay (NCATS).
